This note sets out measurements from PubChem BioAssay (EPA / NIEHS).

Structures are written as SMILES. Inconclusive results are not listed. Active and inactive are the calls of the source. How the source made its calls: active means hit-call score of the fitted dose curve at least 0.9, where 1 is the maximum; inconclusive means response in the unintended direction; inactive means score below 0.9.

For this test, the target named is Nuclear receptor subfamily 4 group A member 2 (Homo sapiens) (UniProt P43354). In words: ATG_NURR1_TRANS: Attagene TRANS-FACTORIAL HepG2 Assay for human Nuclear Receptor Related Protein 1 (NURR1) (AID 2282985). The note with it: HepG2 Attagene TRANS reporter, mRNA readout. In a few lines: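 HepG2 / transient MRTU transfection / 24 h compound exposure / RT-PCR + CE fluorescence of reporter mRNA / gain-of-signal vs DMSO.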
Chain of Nuclear receptor subfamily 4 group A member 2 (Homo sapiens) (P43354 whole entry, looked up): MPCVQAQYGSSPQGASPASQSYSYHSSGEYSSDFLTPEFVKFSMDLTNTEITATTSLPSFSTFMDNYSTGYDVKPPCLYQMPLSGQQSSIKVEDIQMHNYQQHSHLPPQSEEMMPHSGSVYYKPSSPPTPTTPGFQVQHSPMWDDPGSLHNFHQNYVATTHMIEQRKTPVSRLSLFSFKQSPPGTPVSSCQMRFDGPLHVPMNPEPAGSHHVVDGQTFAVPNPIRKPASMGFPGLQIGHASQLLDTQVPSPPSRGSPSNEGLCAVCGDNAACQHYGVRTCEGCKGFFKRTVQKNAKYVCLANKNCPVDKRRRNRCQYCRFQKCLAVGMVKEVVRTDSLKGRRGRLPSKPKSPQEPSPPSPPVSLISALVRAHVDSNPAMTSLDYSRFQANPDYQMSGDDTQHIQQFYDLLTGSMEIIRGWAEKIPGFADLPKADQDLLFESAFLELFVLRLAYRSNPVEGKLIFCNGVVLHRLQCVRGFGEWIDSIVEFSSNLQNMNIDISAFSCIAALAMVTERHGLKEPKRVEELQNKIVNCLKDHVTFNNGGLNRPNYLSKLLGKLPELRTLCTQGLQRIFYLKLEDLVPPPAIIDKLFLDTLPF
For `CC/C=C\C#N`, the result was inactive.
As to `CC/C=C\CCOC(C)OCC` (stereo not given), the compound was called inactive.
In the case of `O=C(C=Cc1ccccc1)OCCCc1ccccc1`, the compound was classed as inactive.
On to `CCC=C(C)C=O`, for which the compound was classed as inactive.
As to `[Cu+]`, the result was inactive.
On to `c1coc(CNc2ncnc3nc[nH]c23)c1`, for which the outcome was inactive.
For `S=c1[nH][nH]c(=S)s1`, the result was inactive.
For `CCCOC(=O)CC`, the compound was classed as inactive.
On to `CC(C)(C)c1cccc(O)c1`, for which the compound was called inactive.
With `CCCc1ccc(O)cc1`, the compound was classed as inactive.
For `N=C1N=C(N)c2ccccc21`, the compound was classed as inactive.
By AC50 is commonly meant the concentration at which the activity in the assay is half-maximal. Consider `CCCCCC(=O)O[C@]1(C(C)=O)CC[C@H]2[C@@H]3CCC4=CC(=O)CC[C@]4(C)[C@H]3CC[C@@]21C`, for which the AC50 is 8.77 µM (active).
With `CCCCCCOC(C)=O`, the call was inactive.
As to `OCCCO`, the outcome was inactive.
On to `CC(=O)CC(=O)N(C)C`, for which the compound was classed as inactive.
Still for that read-out and setting: to `OC[C@H]1O[C@@H](O[C@H]2[C@H](O)[C@@H](O)[C@H](O)O[C@@H]2CO)[C@H](O)[C@@H](O)[C@H]1O` belongs “inactive”.
Take `C/C=C(\C)C(=O)OC/C=C(\C)CCC=C(C)C`: the concentration at half-maximal activity (AC50) was 20 µM (active).
As for `NC(=O)c1cnccn1`, the compound was classed as inactive.
As to `C[C@H](CCC(=O)O)[C@H]1CC[C@H]2[C@@H]3CC[C@@H]4C[C@H](O)CC[C@]4(C)[C@H]3CC[C@]12C`, the concentration at half-maximal activity (AC50) was 27.7 µM (active).
With `CC(C)N(c1ccccc1)C(C)C`, the result was inactive.
